Values joined by “and” are separate entries in the source; they are usually repeats but may differ in a detail not shown here. Equal entries are not always repeated. Among all 5,500 compounds or so, about 2,000 (36%) were called active. Roughly 18% stayed inconclusive and do not appear here. Rule as the data show it: active = normalized growth mostly below about 0.91 (no sharp cut-off); inconclusive = no clear call, values can overlap the other calls; inactive = mostly above about 0.92. The list shows a part of the results.
Test: chemical genetic growth profiling, strain panel (AID 1159580);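 also: tested at 20 µM; growth read once vehicle control cultures reached saturation at 30 °C; 1 = growth at the plate median or of vehicle wells; lower values mean less growth of the strain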
Conditions: S. cerevisiae deletion strains, growth OD

Measured: normalized growth

CCCN(CCC)C(=O)C(CCC(=O)O)NC(=O)c1ccccc1 (stereo not given)
inactive: locus YAL013W, strain DEP1, active compounds read low 0.996 and 1.01 | locus YAL021C, strain ccr4, active compounds read low 0.98 | locus YAL026C, strain drs2, active compounds read low 0.987 | locus YAL030W, strain snc1, active compounds read low 1 | locus YAL040C, strain CLN3, active compounds read low 1 | locus YBL061C, strain skt5, active compounds read low 0.983 | locus YBR009C, strain hhf1, active compounds read low 0.992 | locus YBR021W, strain FUR4, active compounds read low 1.01 | locus YBR023C, strain chs3, active compounds read low 0.992 | locus YBR171W, strain sec66, active compounds read low 0.98 | locus YBR229C, strain ROT2, active compounds read low 0.999 | locus YBR231C, strain swc5, active compounds read low 0.979 | locus YBR279W, strain paf1, active compounds read low 0.979 | locus YCL011C, strain gbp2, active compounds read low 0.983 | locus YCL016C, strain dcc1, active compounds read low 1.01 | locus YCL029C, strain bik1, active compounds read low 0.985 | locus YCL061C, strain MRC1 (second series), active compounds read low 1 | locus YCL061C, strain MRC1, active compounds read low 0.994 | locus YCL069W, strain vba3, active compounds read low 0.996 | locus YCR088W, strain abp1, active compounds read low 0.98 | locus YDL005C, strain med2, active compounds read low 0.99 | locus YDL035C, strain GPR1, active compounds read low 1.02 | locus YDL040C, strain nat1, active compounds read low 0.993 | locus YDL074C, strain BRE1, active compounds read low 0.987 | locus YDL101C, strain DUN1, active compounds read low 0.994 | locus YDL134C, strain PPH21, active compounds read low 0.996 | locus YDL185W, strain tfp1, active compounds read low 0.958 | locus YDL192W, strain arf1, active compounds read low 0.979 | locus YDR001C, strain nth1, active compounds read low 0.973 | locus YDR069C, strain doa4, active compounds read low 0.993 | locus YDR101C, strain arx1, active compounds read low 0.994 | locus YDR137W, strain rgp1, active compounds read low 1.02 | locus YDR150W, strain NUM1, active compounds read low 0.991 and 0.999 | locus YDR159W, strain sac3, active compounds read low 0.935 | locus YDR162C, strain NBP2, active compounds read low 1 | locus YDR195W, strain ref2 1.02 | locus YDR297W, strain sur2, active compounds read low 0.987 | locus YDR318W, strain mcm21, active compounds read low 0.994 | locus YDR334W, strain swr1, active compounds read low 0.962 | locus YDR335W, strain msn5, active compounds read low 0.981 | locus YDR363W, strain ESC2, active compounds read low 1.01 | locus YDR388W, active compounds read low 1 | locus YDR392W, strain spt3, active compounds read low 0.986 | locus YDR502C, strain sam2, active compounds read low 1.01 | locus YEL003W, strain gim4, active compounds read low 0.997 | locus YEL037C, strain rad23, active compounds read low 0.982 | locus YEL061C, strain CIN8 (second series), active compounds read low 0.965 | locus YEL061C, strain CIN8, active compounds read low 0.992 | locus YER002W, strain NOP16, active compounds read low 0.986 | locus YER015W, strain faa2, active compounds read low 0.989 | locus YER016W, strain bim1, active compounds read low 0.992 | locus YER110C, active compounds read low 0.991 | locus YER111C, strain swi4, active compounds read low 0.996 | locus YER155C, strain BEM2 (second series), active compounds read low 0.985 | locus YER155C, strain BEM2, active compounds read low 1 | locus YER167W, strain BCK2, active compounds read low 0.993 | locus YFR010W, strain ubp6, active compounds read low 0.982 | locus YGL078C, strain dbp3, active compounds read low 0.996 | locus YGL086W, strain mad1, active compounds read low 1.01 | locus YGL167C, strain pmr1, active compounds read low 0.986 | locus YGL173C, strain kem1, active compounds read low 0.982 | locus YGL227W, strain vid30, active compounds read low 0.986 | locus YGL240W, strain doc1, active compounds read low 0.987 | locus YGL248W, strain PDE1, active compounds read low 1.01 | locus YGL253W, strain hxk2, active compounds read low 0.982 | locus YGR078C, strain PAC10, active compounds read low 0.984 and 1.01 | locus YGR135W, strain pre9, active compounds read low 0.989 | locus YGR229C, strain SMI1, active compounds read low 1.02 | locus YGR252W, strain gcn5, active compounds read low 1.13 | locus YHR013C, strain ard1, active compounds read low 1.01 | locus YHR027C, strain rpn1, active compounds read low 0.982 | locus YHR030C, strain SLT2, active compounds read low 0.992 | locus YHR079C, strain IRE1 (second series), active compounds read low 0.991 | locus YHR079C, strain IRE1, active compounds read low 0.979 | locus YHR094C, strain hxt1, active compounds read low 0.943 | locus YHR129C, strain ARP1, active compounds read low 0.998 | locus YHR142W, strain chs7, active compounds read low 0.977 | locus YHR200W, strain rpn10, active compounds read low 0.989 | locus YIL066C, strain RNR3, active compounds read low 0.994 | locus YIL073C, strain SPO22, active compounds read low 0.93 | locus YIL125W, strain kgd1, active compounds read low 0.985 | locus YIR030C, strain dcg1, active compounds read low 0.988 | locus YJL092W, strain hpr5, active compounds read low 0.997 | locus YJL095W, strain BCK1 (second series), active compounds read low 0.968 | locus YJL095W, strain BCK1, active compounds read low 0.968 and 0.993 | locus YJL115W, strain asf1, active compounds read low 0.99 | locus YJL129C, strain trk1, active compounds read low 0.968 | locus YJL134W, strain LCB3, active compounds read low 1 | locus YJL154C, strain vps35, active compounds read low 0.962 | locus YJL164C, strain tpk1, active compounds read low 1 | locus YJL166W, strain qcr8, active compounds read low 0.983 | locus YJL168C, strain set2, active compounds read low 0.985 | locus YJL187C, strain SWE1 (second series), active compounds read low 0.982 | locus YJR043C, strain POL32, active compounds read low 0.985 | locus YJR066W, strain TOR1, active compounds read low 0.926
